VACV mCherry inh = inhibitors of vaccinia virus infection (mCherry reporter signal); Vaccinia virus mCherry reporter infection, fluorescence; Potency, µM (highest dose often 36.5 µM), usual class: inhibitors; 310,000 tested, 0.63% active; AID 720579; calls by dose curve; tested in A549 cells; also: nearly all actives have a fitted effect of over 35% in size
VACV Venus inh = inhibitors of vaccinia virus (Venus reporter) | Vaccinia virus Venus reporter expression, fluorescence | Potency, µM (highest dose often 36.5 µM), usual class: inhibitors | AID 720580 | 330,000 tested, 0.46% active; calls by dose curve; tested in A549 cells; also: nearly all actives have a fitted effect of over 30% in size
FMDV inh = antivirals against foot and mouth disease virus; Potency, µM (titrated, usually from 57.9 µM), hits mostly inhibitors; 410,000 tested, 1.2% active; FMDV antiviral cell-based qHTS; calls by dose curve; tested in HEK293T cells; also: read-out not given here; nearly all actives have a fitted effect of over 45% in size
LASV entry inh = blocks Lassa virus binding to or entry into cells; Lassa virus pseudotype entry inhibition, cell reporter; Potency, µM (highest dose often 37.9 µM), usual class: inhibitors; 300,000 tested, 1.2% active; AID 540256; calls by dose curve; tested in HEK293 cells; also: nearly all actives have a fitted effect of over 50% in size
Marburg entry inh = blocks Marburg virus binding to or entry into cells; Marburg virus pseudotyped entry inhibition, cell reporter; Potency, µM (top dose mostly 37.8 µM), hits mostly inhibitors; 300,000 tested, 1.8% active; AID 540276; calls by dose curve; tested in HEK293 cells
HCMV inh = blocks human cytomegalovirus replication; HFF cells, HCMV-luciferase reporter, 72 h; active compounds read low; activity change, negative = inhibition, % at 57.5 µM; 410,000 tested, 4.5% active; AID 1259415; in the data active = activity change below about -60%; inconclusive = no clear call, values can overlap the other calls; inactive = above about -39%
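Two compound doses tested in HFFs infected with HCMV-luciferase, MOI 1 PFU/cell, 72 h at 37C. Lysate luminescence read with OneGlo; data normalized against buffer-only and 10uM Salinomycin inhibitor controls.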
Of the large screens only hits and unclear results are named; the others gave an inactive call. An excerpt weighted towards active compounds, which were near 6.5% of everything screened.

Cc1ccc(NC(=O)C(c2ccc(Cl)cc2Cl)N2CCCC2)cc1 (stereo not given)	HCMV inh -65
CN(C)c1ccc(N(C)C)c(C(O)(c2ccccc2)c2ccccc2)c1	none (no result: VACV mCherry inh, VACV Venus inh, FMDV inh, LASV entry inh, Marburg entry inh)
CC(C)(C)c1ccc(-n2ncc3c2CCCC3NC(=O)C2(C(N)=O)CC2)cc1 (stereo not given)	FMDV inh inconclusive, HCMV inh -95.7 (no result: VACV mCherry inh, VACV Venus inh, LASV entry inh, Marburg entry inh)
CCOC(=O)C(Cc1ccccc1)(Nc1ccccc1OC)C(O)c1ccc(C#N)cc1 (stereo not given)	HCMV inh -66 (no result: VACV mCherry inh, VACV Venus inh, FMDV inh, LASV entry inh, Marburg entry inh)
C#CCCCON=C1C[C@@H](O)[C@H](O)[C@H]2[C@@H]3C(=O)N(C4CCCCC4)C(=O)[C@@H]3CC[C@@H]12	none (no result: VACV mCherry inh, VACV Venus inh, FMDV inh, LASV entry inh, HCMV inh)
Cc1ccc(C)c(S(=O)(=O)N2CCCOC2CNC(=O)C(=O)NCCC2=CCCCC2)c1 (stereo not given)	FMDV inh inconclusive, LASV entry inh inconclusive, HCMV inh -67
CNc1ccc(C=C2C=CC=C2)cc1	none (no result: FMDV inh, LASV entry inh, Marburg entry inh, HCMV inh)
Cc1ccc(NC(=O)c2ccc(CN3CCc4ccccc4C3)cc2)cc1	VACV mCherry inh inconclusive, LASV entry inh inconclusive, Marburg entry inh inconclusive, HCMV inh -79.5
O=C1NC(=O)N(c2ccc(Cl)cc2)C(=O)/C1=C\c1ccc(Sc2nc3ccccc3[nH]2)o1	LASV entry inh inconclusive, Marburg entry inh inconclusive
CNC(=O)Oc1ccc2c(c1)[C@@]1(C)CCN(C)C1N2C (stereo not given in full)	VACV Venus inh inconclusive (no result: LASV entry inh, Marburg entry inh, HCMV inh)
O=C(Nc1ccc(Oc2cccc(C(F)(F)F)c2)nc1)c1cccs1	FMDV inh inconclusive, Marburg entry inh inconclusive, HCMV inh -61
CCc1ccc(NC(=O)CN2C(=O)C3(SCC(=O)N3c3ccccc3)c3ccccc32)cc1 (stereo not given)	LASV entry inh inconclusive (no result: Marburg entry inh)
COC1=CC(=O)c2c(ccc3ncnc(N)c23)C1=O	VACV mCherry inh inconclusive, VACV Venus inh inconclusive, FMDV inh 2.5µM, LASV entry inh inconclusive, Marburg entry inh inconclusive, HCMV inh -99
O=C(c1cc([N+](=O)[O-])ccc1N1CCCCC1)N1CCc2ccccc21	LASV entry inh inconclusive, Marburg entry inh 4.5µM, HCMV inh inconclusive
COc1ccc(S(=O)(=O)N2CCCC(C(=O)NCc3ccncc3)C2)cc1Cl (stereo not given)	HCMV inh -66 (no result: FMDV inh)
Cc1ccc(OCC(=O)Nc2cccnc2Cl)cc1C	HCMV inh -61
CC1(C)CC(=O)C(N=Nc2ccc(Br)cc2)=C(O)C1	HCMV inh -60.3
Cc1ccnc(N/C=C/C(=O)c2ccc(Br)cc2)c1	LASV entry inh inconclusive, Marburg entry inh inconclusive
c1ccc(CN(CC2=NCCN2)c2ccccc2)cc1	LASV entry inh inconclusive, Marburg entry inh inconclusive, HCMV inh inconclusive
Cc1ccc(C(=O)Cn2c(=N)n(N)c3ccccc32)cc1	FMDV inh 40µM (no result: VACV mCherry inh, VACV Venus inh, LASV entry inh, Marburg entry inh)
Nc1cc2ccccc2cc1NS(=O)(=O)N1CCCCC1	none (no result: VACV mCherry inh, VACV Venus inh, FMDV inh, LASV entry inh, Marburg entry inh)
Cc1c2ccccc2nc2c(F)c(N(C)C)c(F)c(F)c12	none
COc1ccc(C2c3[nH]c4ccc(OC)cc4c3CCN2C(=O)Nc2ccccc2)cc1 (stereo not given)	VACV mCherry inh inconclusive, FMDV inh inconclusive, LASV entry inh inconclusive, HCMV inh -89 (no result: Marburg entry inh)
COc1ccc(NC(=O)C2Cc3c(-c4ccccc4Oc4ccccc4)ccnc3O2)cc1OC (stereo not given)	FMDV inh 25µM, HCMV inh -76 (no result: LASV entry inh, Marburg entry inh)
O=[N+]([O-])c1cc([N+](=O)[O-])c(Oc2cccnc2Br)cc1NN1CCCCC1	VACV mCherry inh 13µM, VACV Venus inh inconclusive, FMDV inh inconclusive (no result: LASV entry inh, Marburg entry inh)
C[C@H](CO)N1C[C@H](C)[C@@H](CN(C)C(=O)c2ccncc2)OCc2cn(nn2)CCCC1=O	none (no result: VACV mCherry inh, VACV Venus inh, FMDV inh, LASV entry inh, Marburg entry inh)
C=Cc1ccc(Cn2c(C)c(CNCCc3ccc(OCC)cc3)c(C(=O)O)c2C)cc1	FMDV inh inconclusive
Cc1cc(C)c2nc(Cl)c(CN(Cc3ccco3)C(=O)Nc3ccccc3C)cc2c1	VACV Venus inh inconclusive, LASV entry inh inconclusive, Marburg entry inh inconclusive, HCMV inh -63 (no result: FMDV inh)
CCOc1ccc(C2c3[nH]c4ccccc4c3CCN2C(=O)CCC2CCCC2)cc1 (stereo not given)	LASV entry inh inconclusive, HCMV inh -80 (no result: Marburg entry inh)
CC1CCCCN1S(=O)(=O)c1ccc(C(=O)Nc2nnc(-c3ccco3)o2)cc1 (stereo not given)	VACV mCherry inh inconclusive, VACV Venus inh inconclusive, LASV entry inh inconclusive, Marburg entry inh inconclusive, HCMV inh -70
CC(C)N1C(=O)CC[C@@H](S(=O)(=O)c2ccccc2)[C@@H]1/C=C/c1ccccc1	none (no result: VACV mCherry inh, VACV Venus inh, FMDV inh, LASV entry inh, Marburg entry inh)
CC(C)c1c(C(=O)N(C)Cc2cccc3ncccc23)cnn1-c1nccc(-c2ccco2)n1	VACV mCherry inh inconclusive, FMDV inh inconclusive (no result: LASV entry inh, Marburg entry inh, HCMV inh)
Cc1ccc(C)c(CN2C(=O)c3ccccc3S(=O)(=O)c3ccc(C(=O)N4CCN(c5ccccc5)CC4)cc32)c1	HCMV inh inconclusive
CC(=O)N1CCCc2ccc(NC(=O)c3ccc(OC(C)C)cc3)cc21	FMDV inh 11µM, LASV entry inh inconclusive, HCMV inh -61 (no result: Marburg entry inh)
CCc1nc2nc(C)cc(Nc3cccc(C(F)(F)F)c3)n2n1	VACV Venus inh 10µM (no result: VACV mCherry inh)
Cc1cc(/C=C2\SC(=O)NC2=O)c(C)n1-c1ccc(N(C)C)cc1	none
O=C(N/N=C/c1cc(Br)cc(Cl)c1O)c1ccc2c(c1)OCO2	VACV mCherry inh inconclusive, VACV Venus inh inconclusive, LASV entry inh inconclusive, Marburg entry inh inconclusive
COC(=O)[C@]1(C#N)CC(=O)N([C@H](c2ccccc2)[C@H](O)c2ccccc2)[C@@H]1c1ccccc1	none (no result: VACV mCherry inh, VACV Venus inh, FMDV inh, LASV entry inh, Marburg entry inh)
Cc1cc(C)c2cc(CN(CCN3CCCC3)C(=O)Nc3ccc(F)cc3)c(=O)[nH]c2c1	LASV entry inh inconclusive, Marburg entry inh 4µM (no result: VACV mCherry inh)
CC(=O)[C@@]1(O)CC[C@H]2C3CCC4=CC(=O)CC[C@]4(C)C3CC[C@@]21C (stereo not given in full)	none (no result: VACV mCherry inh, VACV Venus inh, FMDV inh, LASV entry inh, HCMV inh)
N/C(=N\OC(=O)c1ccc(Cl)cc1Cl)c1ccccn1	LASV entry inh 5.2µM, Marburg entry inh 3.7µM, HCMV inh -61 (no result: VACV mCherry inh, VACV Venus inh)
COCC(=O)Nc1cc(C(=O)N2CCc3c(Cl)cccc3C2)c2c(c1)nc(-c1ccncc1)n2C	none (no result: LASV entry inh, Marburg entry inh, HCMV inh)
COc1ccc2nc(C)cc(N/N=C/c3ccc(F)cc3)c2c1	VACV mCherry inh inconclusive, VACV Venus inh 10µM, LASV entry inh inconclusive, Marburg entry inh inconclusive
O=C(c1ccccn1)N1CCN(S(=O)(=O)c2ccccc2)CC1	HCMV inh -94.2
Cc1ccccc1NC(=O)CSc1nc(-c2ccccc2)cn1-c1ccccc1F	LASV entry inh inconclusive (no result: Marburg entry inh)
Cc1cc(C)c(C#N)c(SCCS(=O)(=O)Cc2ccc(Cl)cc2)n1	none
CCN(CC)S(=O)(=O)c1cc(NC(=O)C2CC(=O)N(Cc3ccccc3)C2)ccc1Cl (stereo not given)	FMDV inh 11µM, HCMV inh -63 (no result: VACV mCherry inh, VACV Venus inh, LASV entry inh, Marburg entry inh)
Cc1sc(N/N=C/c2ccco2)nc1-c1ccccc1	LASV entry inh 21µM, Marburg entry inh inconclusive
Cc1ccc(C(=O)c2oc3ccccc3c2NC(=O)COc2ccccc2Cl)cc1	none

Compound activity (PubChem BioAssay)
